Data on 37 molecules can be found in PubChem BioAssay (NCATS).

Results filed as inconclusive are left out. Where a call stands in place of a potency, no number is given. Calls of active or inactive are those of the source. The call rests on the fitted dose curve; in most records, active means well fitted inhibition curve with a large enough effect; inconclusive means small, poorly fitted or top-dose-only effect; inactive means flat fitted curve, though single readings scatter.
Potency means the concentration at half of the fitted maximal effect.

This test has as its system Zika virus NS2B-NS3 protease. In words: Primary screen GU AMC qHTS for Zika virus inhibitors (AID 1347154). Further: nearly all actives have a fitted effect of over 70% in size. The following applies: Zika NS2B-NS3 unlinked protease, AMC fluorogenic substrate; series mostly up to 54.1 µM. In short, it runs like this: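 Unlinked Zika NS2B hydrophilic domain–NS3 protease complex at 25 nM in 10 mM Tris-HCl pH 8.0, 0.01% Tween 20, with an AMC peptide substrate. Fluorescence change (340/450 nm) over 15 min at room temperature, normalized to controls, fitted to 4-parameter Hill.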
(Quantitative high-throughput screening tests each substance at several concentrations.)
For the molecule `COc1ccc2cccc(CCNC(C)=O)c2c1`, the Potency entry is “inactive”.

For `O=C(CCN1CCN(C(=O)OCc2cc(Cl)cc(Cl)c2)CC1)c1ccc2[nH]c(=O)oc2c1`, the Potency entry is “inactive”.

As for `O=C(CCc1ccc(O)cc1)c1c(O)cc(O)cc1O[C@@H]1O[C@H](CO)[C@H](O)[C@H](O)[C@H]1O`, the Potency entry is “inactive”.

On to `COCCCCC(=NOCCN)c1ccc(C(F)(F)F)cc1`, for which the Potency entry is “inactive”.

As to `COCCOc1nc(-c2ccc(Cl)c(Cl)c2)n(-c2ccc(NC(=O)CCl)cc2)n1`, the Potency entry is “inactive”.

As for `CN1CCN(CCOc2cc(OC3CCOCC3)c3c(Nc4c(Cl)ccc5c4OCO5)ncnc3c2)CC1`, the Potency entry is “inactive”.

In the case of `C[C@@H](O)[C@H]1C(=O)N2C(C(=O)O)=C(S[C@@H]3CN[C@H](C(=O)N(C)C)C3)[C@H](C)[C@H]12`, the Potency entry was “inactive”.

On to `C=C1C(=O)OC(CCCCCCCC)C1C(=O)O` (configuration not stated), for which the Potency result was “inactive”.

On to `N[C@H](CSC(c1ccccc1)(c1ccccc1)c1ccccc1)C(=O)O`, for which the Potency result was “inactive”.

`COC(=O)C1=CO[C@@H](O)[C@@H]2C(CO)=CC[C@@H]12`: the Potency entry was “inactive”.

As to `NC[C@@H]1O[C@@H](O[C@H]2[C@@H](O)[C@H](O[C@@H]3[C@@H](O)[C@@H](N)C[C@H](N)[C@H]3O[C@H]3O[C@H](CN)[C@@H](O)[C@@H](O)[C@H]3N)O[C@H]2CO)[C@H](N)[C@@H](O)[C@@H]1O`, the Potency result was “inactive”.

In the case of `COc1ccc(-c2oc3c(CC=C(C)C)c(OC4O[C@H](CO)[C@@H](O)[C@H](O)[C@@H]4O)cc(O)c3c(=O)c2OC2O[C@@H](C)[C@H](O)[C@@H](O)[C@@H]2O)cc1` (some centres not stated), the Potency entry was “inactive”.

With `C[C@]12CC[C@@H]3c4ccc(O)cc4CC[C@H]3[C@H]1C[C@@H](O)[C@H]2O`, the Potency entry is “inactive”.

As for `O=c1cc(-c2cccc3c2Sc2ccccc2S3)oc(N2CCOCC2)c1`, the Potency result is “inactive”.

Turning to `Cn1cc(C=C2C(=O)Nc3cccnc32)c2ccccc21`, the Potency entry was “inactive”.

As to `O=C(OCC#CCSc1nnc(-c2cccc3ccccc23)o1)c1cc2ccccc2s1`, the Potency entry is “inactive”.

Regarding `c1ccc2c(Cc3c[nH]c4ccccc34)c[nH]c2c1`, the Potency entry is “inactive”.

In the case of `C[C@H](NC(=O)c1sccc1OCc1ccc(Cl)cc1)c1ccccc1`, the Potency result was “inactive”.

On to `COc1ccc(Cc2ccc(NC(N)=O)cc2)cc1-c1cccc(Cl)c1`, for which the Potency entry is “inactive”.

On to `N#CC1(c2ccc(NC(=O)c3cccnc3NCc3ccncc3)cc2)CCCC1`, for which the Potency result was “inactive”.

With `C=C1C(=O)OC2C=C(C)CCC=C(C)CCC12` (configuration not stated), the Potency entry was “inactive”.

Regarding `O=C(O)c1cc(O)c2c(c1)C(=O)c1cccc(O)c1C2=O`, the Potency was 24.8 µM (active).

For the molecule `Cc1c[nH]c(C=C2C(=O)Nc3ccccc32)c1CCC(=O)O`, the Potency entry was “inactive”.

Consider `NC(=O)c1cnc(-c2ccc(C3(N)CCC3)cc2)c(-c2ccccc2)c1`, for which the Potency result is “inactive”.

Take `CCNc1cc(NC2CCC(O)CC2)nc(Nc2ccc3c(ccn3Cc3ccccc3)c2)n1` (configuration not stated): the Potency result is “inactive”.

`CC(=Cc1ccccc1)C=C1SC(=S)N(CC(=O)O)C1=O`: the Potency result was “inactive”.

As for `CC(C)(C)Cn1c(N)nc2ccc(-c3[nH]c(C(C)(C)C)nc3-c3ccc(F)cc3)nc21`, the Potency is 10.8 µM (active).

As to `CC(=O)OC1C(C)OC(Oc2c(-c3ccc(O)cc3)oc3cc(O)cc(O)c3c2=O)C(O)C1OC(C)=O` (configuration not stated), the Potency result is “inactive”.

On to `CO[C@H]1C=CO[C@@]2(C)Oc3c(C)c(O)c4c(O)c(c5c(c4c3C2=O)NC2(CCN(CC(C)C)CC2)N=5)=NC(=O)C(C)=CC=C[C@H](C)[C@H](O)[C@@H](C)[C@@H](O)[C@@H](C)[C@H](OC(C)=O)[C@H]1C`, for which the Potency entry was “inactive”.

With `C[N+]1(C)[C@@H]2CC(OC(=O)[C@H](CO)c3ccccc3)C[C@H]1[C@H]1O[C@@H]12` (some centres not stated), the Potency entry was “inactive”.

With `CCCCCN(C)CCC(O)(P(=O)(O)O)P(=O)(O)O`, the Potency result is “inactive”.

Regarding `CC[C@@]1(O)C[C@H](O[C@H]2C[C@H](N(C)C)[C@H](O[C@H]3C[C@H](O)[C@H](O[C@H]4CCC(=O)[C@H](C)O4)[C@H](C)O3)[C@H](C)O2)c2c(cc3c(c2O)C(=O)c2c(O)cccc2C3=O)[C@@H]1C(=O)OC`, the Potency entry is “inactive”.

As for `CNC(=O)c1ccc2cc(C3(O)CCn4cncc43)ccc2c1` (configuration not stated), the Potency entry was “inactive”.

As to `CN(C)CCC=C1c2ccccc2COc2ccc(CC(=O)O)cc21`, the Potency result was “inactive”.

Regarding `COc1ccc(C2Sc3ccccc3N(CCN(C)C)C(=O)C2OC(C)=O)cc1` (configuration not stated), the Potency entry was “inactive”.

For the molecule `NS(=O)(=O)c1ccc(NC2=CC(=O)c3ccccc3C2=O)cc1`, the Potency entry is “inactive”.

Turning to `CC(C)[C@H](CO)Nc1nc(Nc2ccc(C(=O)O)c(Cl)c2)c2ncn(C(C)C)c2n1`, the Potency entry was “inactive”.
